{"source": "PubChem BioAssay AID1376", "about": "(SRMLSC, 2008)", "note": "Hit rate of the full screen: of about 220,000 compounds, about 530 (0.24%) were called active. Shown is part of a subset that was picked to be rich in actives. Potency and affinity values are given separately. Unmarked numbers belong to inactive results. Rule as the data show it: active = inhibition above about 13%; inconclusive = no clear call, values can overlap the other calls; inactive = below that.", "data": [{"target": "Bifunctional protein GlmU (Mycobacterium tuberculosis (strain ATCC 25618 / H37Rv)) (UniProt P9WMN3)", "sequence (P9WMN3 whole entry, looked up)": "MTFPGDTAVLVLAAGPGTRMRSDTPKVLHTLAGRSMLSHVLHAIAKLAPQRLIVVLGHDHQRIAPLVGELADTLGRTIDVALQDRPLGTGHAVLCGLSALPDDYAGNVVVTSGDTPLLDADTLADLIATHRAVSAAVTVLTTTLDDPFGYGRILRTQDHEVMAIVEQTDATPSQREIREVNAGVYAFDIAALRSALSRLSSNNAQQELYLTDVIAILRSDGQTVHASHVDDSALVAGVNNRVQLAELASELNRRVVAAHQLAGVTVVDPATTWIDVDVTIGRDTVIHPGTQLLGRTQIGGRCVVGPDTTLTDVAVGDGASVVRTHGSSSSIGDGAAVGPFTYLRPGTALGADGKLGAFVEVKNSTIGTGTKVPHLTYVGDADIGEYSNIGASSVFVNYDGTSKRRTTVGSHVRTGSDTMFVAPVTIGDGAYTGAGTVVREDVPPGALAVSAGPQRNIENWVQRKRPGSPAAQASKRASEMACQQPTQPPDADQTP", "assay": "inhibition of mycobacterial GlmU enzyme – biochemical, glucosamine-1-phosphate acetyltransferase (AID 1376);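 also: 0% = complete reaction with vehicle and 100% = reaction without substrate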", "conditions": "M. tuberculosis GlmU acetyltransferase enzyme assay; stronger effect = higher value;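 tested at 30 µM in the primary screen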", "values": [{"smiles": "Cn1ccnc1Sc1cc(NCCCO)c([N+](=O)[O-])c2nonc12", "inhibition": "3.47%"}, {"smiles": "CC(/C=C1\\SC(=S)N(C(C(=O)O)C(C)C)C1=O)=C\\c1ccccc1", "note": "(centres undefined)", "inhibition": "3.64%"}, {"smiles": "C#CCn1c(-c2ccccc2)ccc(C#N)c1=O", "inhibition": "1.35%"}, {"smiles": "Cc1noc(NS(=O)(=O)c2ccc(N/C=C\\C(=O)c3ccncc3)cc2)c1C", "inhibition": "3.38%"}, {"smiles": "CCS(=O)(=O)Nc1ccc(-c2nc3cccnc3s2)cc1", "inhibition": "0.1%"}, {"smiles": "COc1ccccc1Nc1nc(N)nc(CSCCO)n1", "inhibition": "1.91%"}, {"smiles": "CCc1ccc(OCC(=O)c2c(O)c3ccccc3oc2=O)cc1", "inhibition": "-0.96%"}, {"smiles": "COc1ccc(Br)cc1S(=O)(=O)N1CCCC1", "inhibition": "14.1% (active)"}, {"smiles": "CCOC(=O)c1[nH]c2ccc(OC)cc2c1NC(=O)c1ccc2c(c1)OCO2", "inhibition": "-4.48%"}, {"smiles": "Cc1nnc(SCc2nc3sc(C(=O)O)c(C)c3c(=O)[nH]2)s1", "inhibition": "6.77%"}, {"smiles": "CCC(C)(C(=O)NC1CCCC1)N(C)C(=O)c1ccccn1", "note": "(centres undefined)", "inhibition": "-5.14%"}, {"smiles": "CS(=O)(=O)NNC(=O)c1sccc1OCc1ncc(C(F)(F)F)cc1Cl", "inhibition": "-2.98%"}, {"smiles": "CC(C(=O)N=c1sc2ccccc2n1C)N1C(=O)C2CC=CCC2C1=O", "note": "(centres undefined)", "inhibition": "13.6% (active)"}, {"smiles": "Cc1ccc(OCC(=O)c2c(O)c3ccccc3oc2=O)cc1C", "inhibition": "0.96%"}, {"smiles": "CC(C)C1Nc2ccc(C(=O)O)cc2C2C=CCC21", "note": "(centres undefined)", "inhibition": "5.77%"}, {"smiles": "CCOC(=O)C1(C)C=C(Nc2ccc(C)cc2)C(=O)N1c1ccc(C)cc1", "note": "(centres undefined)", "inhibition": "-2.18%"}, {"smiles": "CC(=O)NNC(=O)c1cc2sccc2s1", "inhibition": "0.49%"}, {"smiles": "O=c1cc(Cl)[nH]c(=O)n1CCNc1ncc(C(F)(F)F)cc1Cl", "inhibition": "-0.65%"}, {"smiles": "COc1ccc(-c2ccc(OC)c([C@H]3[C@H]4C=CC[C@@H](C)[C@@H]4C(=O)N3Cc3ccccc3)c2)cc1C", "inhibition": "1.44%"}, {"smiles": "O=C1CCC(=O)N1CNc1ccc(Oc2ccccc2)cc1", "inhibition": "4.2%"}, {"smiles": "CC(=O)Nc1ccc(Nc2nc(C)c([N+](=O)[O-])c(Nc3ccc(NC(C)=O)cc3)n2)cc1", "inhibition": "-3.57%"}, {"smiles": "O=C(CSCc1ccccc1F)NCc1ccc(F)cc1", "inhibition": "-1.92%"}, {"smiles": "CC1(C)CC(=O)C2=C(C1)NC(=O)C21C(C(=O)OC(C)(C)C)=C(N)Oc2ccc(Br)cc21", "note": "(centres undefined)", "inhibition": "4.2%"}, {"smiles": "CCOC(=O)C1C(=O)NC(SCC(N)=O)=C(C#N)C1c1ccccc1OCC", "note": "(centres undefined)", "inhibition": "5.97%"}, {"smiles": "COc1ccc(Nc2cccc(Cl)c2)c(C(=O)O)c1", "inhibition": "13.1% (active)"}, {"smiles": "CC(=O)Nc1cccc(Oc2ccc([N+](=O)[O-])cc2Cl)c1", "inhibition": "2.81%"}, {"smiles": "O=C1CN=C(c2ccc(Cl)cc2)c2oc3ccccc3c2N1", "inhibition": "2.87%"}, {"smiles": "COc1ccc2nc(NS(=O)(=O)c3ccc(NC(C)=O)cc3)sc2c1", "inhibition": "4.76%"}, {"smiles": "C=CCOc1c2ccc(C(=O)NCc3ccc(C)cc3)cc2nn1C", "inhibition": "1.15%"}, {"smiles": "COc1ccc(/C=C2\\CCc3c2nc2ccccc2c3C(=O)O)cc1OC", "inhibition": "-1.01%"}, {"smiles": "O=C(O)c1cccc(Cn2c(Cl)c(/C=N/NC(=O)c3ccccc3O)sc2=O)c1", "inhibition": "5.34%"}, {"smiles": "Cc1cc(C)c(C#N)c(SCC(=O)c2ccc(Cl)cc2Cl)n1", "inhibition": "14.2% (active)"}, {"smiles": "O=C(NCc1cccs1)c1cc2c(s1)CCCC2", "inhibition": "0.13%"}, {"smiles": "CCOC(=O)CNC(=O)CSc1nc(N)cc(N)n1", "inhibition": "1.79%"}, {"smiles": "COC1=CC(=O)C(O)=C(CCCCCCC/C=C/CCCCCCCC2=C(O)C(=O)C=C(OC)C2=O)C1=O", "inhibition": "14.3% (active)"}, {"smiles": "COc1ccc(Cl)cc1N(C(C)C(=O)NC1CCCC1)S(C)(=O)=O", "note": "(centres undefined)", "inhibition": "-1.06%"}, {"smiles": "CC(C)(C)OC(=O)N/N=C\\c1ccc[nH]1", "inhibition": "-8.2%"}, {"smiles": "O=c1cc(CSc2nnc3ccccn23)c2c(ccc3ccccc32)o1", "inhibition": "5.61%"}, {"smiles": "COc1cc(/C=N/NC(=O)c2cccc([N+](=O)[O-])c2)ccc1OCc1ccccc1", "inhibition": "1.61%"}, {"smiles": "Cc1ccc(NC(=O)Cc2sc(C)nc2-c2ccc(C)cc2)cc1", "inhibition": "-0.58%"}, {"smiles": "Cc1ccc(C)c(C2=CSC3=NS(=O)(=O)CCN23)c1", "inhibition": "14.7% (active)"}, {"smiles": "CCN(CC)CCC/C(=N\\O)C(O)(c1ccccc1)c1ccccc1", "inhibition": "-1.2%"}, {"smiles": "CC(=O)NC1(C(F)(F)F)C(=O)Nc2c1c(=O)[nH]c(=O)n2CCc1ccccc1", "note": "(centres undefined)", "inhibition": "1.88%"}, {"smiles": "CCC(=O)NC1CCN(C(=S)NC)CC1", "inhibition": "-4.03%"}, {"smiles": "COc1cccc(OCC(Cn2cnc3ccccc32)OC(C)=O)c1", "note": "(centres undefined)", "inhibition": "-0.44%"}, {"smiles": "CC(=O)c1ccc2c(c1)C1C(Cl)C(Sc3ccccc3[N+](=O)[O-])CC1C(c1ccccc1)N2", "note": "(centres undefined)", "inhibition": "8.36%"}, {"smiles": "O=C1N=C(N2CCOCC2)S/C1=C\\c1ccc(-c2ccccc2Cl)o1", "inhibition": "2.7%"}, {"smiles": "COc1cc2cccc(OC)c(=O)c2c(O)c1OC", "inhibition": "-3.83%"}, {"smiles": "CC1=C/C(=N\\OS(=O)(=O)c2ccccc2)C(C)=CC1=O", "inhibition": "10.7%"}, {"smiles": "N#CC1=C(N)Oc2c(oc(CO)cc2=O)C1c1ccsc1", "note": "(centres undefined)", "inhibition": "-2.69%"}, {"smiles": "CCCNC(=O)c1nnsc1S(=O)(=O)c1ccc(Cl)cc1", "inhibition": "10.7%"}, {"smiles": "COc1ccc(N/C=C2/Sc3ccccc3NC2=O)cc1", "inhibition": "0.09%"}, {"smiles": "CC1=C(C(=O)OCc2ccccc2)C(c2ccsc2)NC(=O)N1C", "note": "(centres undefined)", "inhibition": "0.99%"}, {"smiles": "CC1=NN(c2ccc(C(=O)OC(C)C)cc2)C(=O)/C1=C\\C=C\\c1ccco1", "inhibition": "1.04%"}, {"smiles": "Cc1cccc2cc3c(NC(=O)CC(C)C)nn(C)c3nc12", "inhibition": "0.35%"}, {"smiles": "Cc1ccc(C(C)C)cc1NC(=O)Nc1ccc([N+](=O)[O-])cc1", "inhibition": "-2.4%"}, {"smiles": "Cc1ccc(CN2C(=O)N/C(=C/c3ccc(-c4ccc(C(=O)O)cc4)o3)C2=O)cc1", "inhibition": "4.7%"}, {"smiles": "Cc1ccc(C(=O)N/C(=C\\c2ccccc2)C(=O)NCc2cccnc2)cc1", "inhibition": "-0.7%"}, {"smiles": "CCC(c1nnnn1CCC(C)C)N1CCC(C(N)=O)CC1", "note": "(centres undefined)", "inhibition": "2.94%"}, {"smiles": "O=c1cc(O)c2c(=O)n(-c3ccccc3)c3c(c2o1)CCCCC3", "inhibition": "13% (active)"}, {"smiles": "CN1CCN(C(=S)NC(=O)c2ccc(Br)cc2)CC1", "inhibition": "-2.25%"}, {"smiles": "COc1ccc(/C=N/NC(=O)CCC(=O)Nc2ccccc2)cc1OC", "inhibition": "-0.28%"}, {"smiles": "O=C(NCCO)C(c1ccccc1)c1ccccc1", "inhibition": "-1.82%"}, {"smiles": "Cc1cccc(NC(=S)NNC(=O)c2csc3c2CCCC3)c1", "inhibition": "13% (active)"}]}]}
